Source: PubChem BioAssay (Tox21)
Several values for one entry are separate records, joined by “and”; a condition that tells them apart may be missing. Equal values may be shown once. Inconclusive results are not listed. Where a structure was tested more than once in an assay, its records may differ in their call. Activity calls are given as the source filed them. Unless noted, calls follow the shape of the full dose curve.

What was measured:
[1] = Nuclear factor erythroid 2-related factor 2/antioxidant responsive element (Nrf2/ARE) small molecule agonists: qHTS cell viability counter screen in human keratinocytes (AID 1919968; active = well fitted curve in the direction sought with a large enough effect in the repeat runs; an effect the other way counts as inactive or inconclusive; also: nearly all actives have a fitted effect of over 55% in size; also: potency is read from the fitted curve at half-maximal effect)
Procedure, shortened: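 Viability counter-screen: KeratinoSens reporter cells, DMSO-delivered compounds, 23 h at 37 C, CellTiter-Fluor fluorescence.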

[2] = Nuclear factor erythroid 2-related factor 2/antioxidant responsive element (Nrf2/ARE) small molecule agonists: luciferase reporter gene qHTS assay in human keratinocytes (AID 1919969); also: nearly all actives have a fitted effect of over 35% in size; also: potency is read from the fitted curve at half-maximal effect
[3] = target: Gonadotropin-releasing hormone receptor (Homo sapiens) (UniProt P30968); test: Human gonadotropin-releasing hormone receptor (GnRHR) small molecule agonists, calcium flux assay in GnRHR-HEK293 cells (AID 1920063); also: nearly all actives have a fitted effect of over 35% in size
Procedure, shortened: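 Tox21-format agonist screen using human GnRHR-expressing HEK293 cells and a fluorescent calcium dye; kinetic 3-min fluorescence reading after compound addition, 15-point concentration series run in triplicate.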

[4] = target: KiSS-1 receptor (Homo sapiens) (UniProt Q969F8); test: Human kisspeptin (KISS1R) small molecule agonists, calcium flux assay in KISS1R-HEK293 cells (AID 1920064; active = well fitted curve in the direction sought with a large enough effect in the repeat runs; an effect the other way counts as inactive or inconclusive)
Procedure, shortened: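 Intracellular calcium mobilization in KISS1R-HEK293 cells was recorded by fluorescence (Ex/Em 480/540) for 3 min following compound addition to cells pre-loaded 1 h with calcium dye.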

[5] = G protein-coupled receptor (GPCR) small molecule agonists, calcium flux assay: HEK293 wild type cell line counter screen (AID 1920065)
Procedure, shortened: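 In this agonist-mode screen, ATP is the positive control and DMSO the vehicle. Cells grow 18 h before a 1 h dye incubation at 37 C; signal is taken at Ex/Em 480/540 over 3 min.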

[6] = p53 small molecule agonists, cell-based qHTS assay with human liver microsomes (AID 1963577);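 also: p53 response element beta-lactamase reporter cells with liver microsomes plus NADPH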
Procedure, shortened: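 In this qHTS, p53 response-element beta-lactamase cells receive test compound together with a microsome/NADPH activating system (0.5 mg/mL final each) and are incubated 16 h at 37 C before LiveBLAzer fluorescence detection.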

[7] = p53 small molecule agonists, cell-based qHTS assay with rat liver microsomes (AID 1963578)
Procedure, shortened: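 Agonist mode in p53RE-bla reporter cells, with compounds co-incubated 16 h at 37 C alongside 0.5 mg/mL rat liver microsomes and 0.5 mg/mL NADPH (final), followed by a 2 h LiveBLAzer detection step.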

[8] = p53 small molecule agonists, cell-based qHTS assay with human liver microsomes: qHTS cell viability counter screen (AID 1963579); also: nearly all actives have a fitted effect of over 45% in size
Procedure, shortened: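 Metabolically activated exposure: compounds, human liver microsomes and NADPH (0.5 mg/mL final apiece) were added to p53RE-bla cells seeded 5 h earlier, left 16 h at 37 C, and then assessed for viability by CellTiter-Glo luminescence.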

[9] = p53 small molecule agonists, cell-based qHTS assay with rat liver microsomes: qHTS cell viability counter screen (AID 1963580); also: nearly all actives have a fitted effect of over 45% in size; also: potency is read from the fitted curve at half-maximal effect
Procedure, shortened: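 Viability is assessed in parallel with the p53 reporter read: HCT-116 p53RE-bla cells receive compounds plus rat microsomes and NADPH (0.5 mg/mL final apiece), incubate 16 h at 37 C, and then CellTiter-Glo luminescence is recorded.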

[10] = p53 small molecule agonists, cell-based qHTS assay: qHTS cell viability counter screen (AID 1963581); also: nearly all actives have a fitted effect of over 45% in size
Procedure, shortened: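 Compounds are pinned onto HCT-116 p53RE-bla cells and left 16 h at 37 C. Following the reporter FRET read, ATP is quantified by CellTiter-Glo luminescence after 30 min at room temperature.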

[11] = p53 small molecule agonists, cell-based qHTS assay (AID 1963582; active = well fitted activation curve with a large enough effect in the signal ratio in the repeat runs, not every such curve was filed as active; the % refers to the signal ratio)
Procedure, shortened: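 Agonist activity was scored from beta-lactamase FRET fluorescence in p53RE-bla cells treated 16 h at 37 C with compounds in DMSO, substrate incubation being 2 h at room temperature.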

[12] = target: 5-hydroxytryptamine receptor 2A (Homo sapiens) (UniProt P28223); test: 5-hydroxytryptamine receptor 2A (HTR2A) small molecule antagonists, cell-based qHTS assay (AID 1963586); also: nearly all actives have a fitted effect of over 45% in size; also: potency is read from the fitted curve at half-maximal effect
Procedure, shortened: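 Antagonist-mode intracellular calcium assay: DOI (4 nM) added after 5 min compound pre-incubation at room temperature to dye-loaded HTR2A-CHO cells. Fluorescence followed for 3 min, sampled every second.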

[13] = target: 5-hydroxytryptamine receptor 2A (Homo sapiens) (UniProt P28223); test: 5-hydroxytryptamine receptor 2A (HTR2A) small molecule agonists, cell-based qHTS assay (AID 1963587); also: nearly all actives have a fitted effect of over 30% in size; also: potency is read from the fitted curve at half-maximal effect
Procedure, shortened: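 CHO cells stably expressing human HTR2A, plated 18 h, loaded with calcium dye 1 h at 37 C. Agonist mode: compounds added and intracellular calcium fluorescence recorded kinetically for 2 min at 1 sec intervals.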

[14] = target: Muscarinic acetylcholine receptor M1 (Homo sapiens) (UniProt P11229); test: Cholinergic receptor muscarinic 1 (CHRM1) small molecule antagonists, cell-based qHTS assay (AID 1963588); also: nearly all actives have a fitted effect of over 40% in size
Procedure, shortened: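 CHRM1-CHO calcium-flux assay, antagonist mode. Cells were seeded 18 h, dye-loaded 1 h at 37 C and given compound for 5 min at RT, then acetylcholine was added at 50nM. FDSS fluorescence was read 3 min; 15 concentrations, three runs.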

[15] = target: Muscarinic acetylcholine receptor M1 (Homo sapiens) (UniProt P11229); test: Cholinergic receptor muscarinic 1 (CHRM1) small molecule agonists, cell-based qHTS assay (AID 1963589); also: nearly all actives have a fitted effect of over 35% in size
Procedure, shortened: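 Stable CHRM1-CHO cells (human receptor) were incubated 18 h, dye-loaded for 1 h at 37 C and exposed to test compounds for agonist activity, with calcium-dependent fluorescence followed kinetically.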

[16] = cAMP Responsive Elements (CRE) small molecule agonists, cell-based qHTS assay (AID 1963590)
Procedure, shortened: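 FRET-based beta-lactamase readout (LiveBLAzer B/G, 2 h RT) quantified CRE activation in HEK 293T CRE-bla cells after 3 h treatment with DMSO-dissolved compounds.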

[17] = target: Beta-2 adrenergic receptor (Homo sapiens) (UniProt P07550); test: Adrenergic beta2 receptor (ADRB2) small molecule antagonists, cell-based qHTS assay (AID 1963592); also: series mostly up to about 92 µM; nearly all actives have a fitted effect of over 50% in size
Procedure, shortened: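 Cells (CHO, stable ADRB2 overexpression) incubated 18-20hr at 37C; compounds added from DMSO; agonist mix (1nM isoproterenol, 100uM IBMX, 25uM Ro-20-1724) added; 0.5hr RT; d2-cAMP and anti-cAMP-cryptate added; 1hr RT; 665/615 nm read.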

[18] = target: D(2) dopamine receptor (Homo sapiens) (UniProt P14416); test: Dopamine D2 receptor (DRD2) small molecule agonists, cell-based qHTS assay (AID 1963594); also: nearly all actives have a fitted effect of over 35% in size
Procedure, shortened: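 HEK293 cells stably expressing human DRD2, pre-treated with PDE inhibitor Ro20-1724 (0.1 mM final) and compound 10 min at room temperature, then stimulated with NKH477 (200nM […]) for 30 min. cAMP read by HTRF (665/620 nm).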

[19] = target: D(2) dopamine receptor (Homo sapiens) (UniProt P14416); test: Dopamine D2 receptor (DRD2) small molecule antagonists, cell-based qHTS assay (AID 1963595; active = well fitted inhibition curve with a large enough effect in the signal ratio in the repeat runs, with a control signal flat; the % refers to the signal ratio; also: potency is read from the fitted curve at half-maximal effect)
Procedure, shortened: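 In this cell-based antagonist screen, compounds act for 10 min at room temperature before a 30 min challenge with 12 nM quinpirole and 200 nM NKH477. cAMP is quantified by HTRF competition in DRD2-HEK293 cells containing 0.1 mM Ro20-1724.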

[20] = cAMP Responsive Elements (CRE) small molecule antagonists, cell-based qHTS assay (AID 1963591; active = well fitted inhibition curve with a large enough effect in the signal ratio in the repeat runs, not every such curve was filed as active; the % refers to the signal ratio)
Procedure, shortened: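 qHTS in CRE-bla HEK 293T cells: compound in DMSO, then 0.25 uM NKH477 (final), 3 h at 37 °C/5% CO2; beta-lactamase FRET read-out after 2 h substrate incubation.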

Measured: Potency

Sequence of Gonadotropin-releasing hormone receptor (Homo sapiens) (P30968 whole entry, looked up): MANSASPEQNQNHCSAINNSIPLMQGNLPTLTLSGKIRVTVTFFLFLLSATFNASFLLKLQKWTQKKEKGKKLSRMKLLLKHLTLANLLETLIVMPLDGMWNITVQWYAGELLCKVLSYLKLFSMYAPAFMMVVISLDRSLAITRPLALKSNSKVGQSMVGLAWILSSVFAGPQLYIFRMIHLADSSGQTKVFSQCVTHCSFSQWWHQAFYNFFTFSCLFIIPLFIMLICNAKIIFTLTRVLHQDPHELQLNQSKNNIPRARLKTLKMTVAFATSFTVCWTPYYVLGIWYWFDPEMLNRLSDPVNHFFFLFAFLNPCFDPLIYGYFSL
Sequence of Muscarinic acetylcholine receptor M1 (Homo sapiens) (P11229 whole entry, looked up): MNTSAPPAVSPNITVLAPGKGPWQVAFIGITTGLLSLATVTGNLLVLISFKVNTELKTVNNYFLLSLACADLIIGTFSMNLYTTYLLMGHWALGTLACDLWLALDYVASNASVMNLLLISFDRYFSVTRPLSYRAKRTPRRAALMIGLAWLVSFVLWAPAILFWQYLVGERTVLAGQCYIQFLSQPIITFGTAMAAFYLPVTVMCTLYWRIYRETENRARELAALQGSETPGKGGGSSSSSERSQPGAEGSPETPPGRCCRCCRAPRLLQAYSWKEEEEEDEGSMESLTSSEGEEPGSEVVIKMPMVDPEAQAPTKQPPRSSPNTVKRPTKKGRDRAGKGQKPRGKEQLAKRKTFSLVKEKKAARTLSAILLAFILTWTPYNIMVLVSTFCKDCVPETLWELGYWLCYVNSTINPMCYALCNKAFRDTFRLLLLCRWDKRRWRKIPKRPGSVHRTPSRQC
Sequence of Beta-2 adrenergic receptor (Homo sapiens) (P07550 whole entry, looked up): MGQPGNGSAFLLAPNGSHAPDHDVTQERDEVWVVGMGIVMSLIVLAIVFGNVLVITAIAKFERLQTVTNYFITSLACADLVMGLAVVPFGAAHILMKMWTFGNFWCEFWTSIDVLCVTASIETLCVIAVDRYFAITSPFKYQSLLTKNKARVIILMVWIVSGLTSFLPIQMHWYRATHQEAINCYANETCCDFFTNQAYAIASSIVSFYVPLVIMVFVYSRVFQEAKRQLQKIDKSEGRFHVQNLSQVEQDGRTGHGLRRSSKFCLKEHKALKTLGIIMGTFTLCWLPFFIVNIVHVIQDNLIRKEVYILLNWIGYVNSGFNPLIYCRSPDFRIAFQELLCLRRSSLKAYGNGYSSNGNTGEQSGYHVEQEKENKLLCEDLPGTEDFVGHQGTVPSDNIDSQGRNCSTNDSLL
Sequence of D(2) dopamine receptor (Homo sapiens) (P14416 whole entry, looked up): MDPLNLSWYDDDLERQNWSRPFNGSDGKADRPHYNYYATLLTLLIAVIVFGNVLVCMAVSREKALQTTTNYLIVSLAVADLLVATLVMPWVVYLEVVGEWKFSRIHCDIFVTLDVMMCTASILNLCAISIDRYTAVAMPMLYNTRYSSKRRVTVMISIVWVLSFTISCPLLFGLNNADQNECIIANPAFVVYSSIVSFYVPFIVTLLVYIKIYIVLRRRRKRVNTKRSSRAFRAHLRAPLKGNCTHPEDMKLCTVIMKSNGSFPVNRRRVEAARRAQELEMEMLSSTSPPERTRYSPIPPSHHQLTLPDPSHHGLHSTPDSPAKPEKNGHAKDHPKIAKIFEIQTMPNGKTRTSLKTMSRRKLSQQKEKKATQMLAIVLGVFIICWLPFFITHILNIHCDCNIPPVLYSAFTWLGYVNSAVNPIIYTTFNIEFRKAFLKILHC
Sequence of 5-hydroxytryptamine receptor 2A (Homo sapiens) (P28223 whole entry, looked up): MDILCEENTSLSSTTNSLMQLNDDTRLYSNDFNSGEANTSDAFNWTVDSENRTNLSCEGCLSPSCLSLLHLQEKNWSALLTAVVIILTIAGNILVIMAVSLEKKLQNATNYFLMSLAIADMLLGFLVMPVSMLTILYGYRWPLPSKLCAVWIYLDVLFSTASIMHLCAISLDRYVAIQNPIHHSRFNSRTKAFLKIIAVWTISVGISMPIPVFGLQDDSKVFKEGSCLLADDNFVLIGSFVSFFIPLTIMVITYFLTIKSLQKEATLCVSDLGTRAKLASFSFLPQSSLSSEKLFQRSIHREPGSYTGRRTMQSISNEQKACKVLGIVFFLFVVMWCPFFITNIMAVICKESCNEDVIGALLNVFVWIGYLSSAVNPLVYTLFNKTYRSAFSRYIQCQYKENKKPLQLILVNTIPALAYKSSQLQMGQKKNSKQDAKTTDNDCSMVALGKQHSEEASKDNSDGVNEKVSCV
Sequence of KiSS-1 receptor (Homo sapiens) (Q969F8 whole entry, looked up): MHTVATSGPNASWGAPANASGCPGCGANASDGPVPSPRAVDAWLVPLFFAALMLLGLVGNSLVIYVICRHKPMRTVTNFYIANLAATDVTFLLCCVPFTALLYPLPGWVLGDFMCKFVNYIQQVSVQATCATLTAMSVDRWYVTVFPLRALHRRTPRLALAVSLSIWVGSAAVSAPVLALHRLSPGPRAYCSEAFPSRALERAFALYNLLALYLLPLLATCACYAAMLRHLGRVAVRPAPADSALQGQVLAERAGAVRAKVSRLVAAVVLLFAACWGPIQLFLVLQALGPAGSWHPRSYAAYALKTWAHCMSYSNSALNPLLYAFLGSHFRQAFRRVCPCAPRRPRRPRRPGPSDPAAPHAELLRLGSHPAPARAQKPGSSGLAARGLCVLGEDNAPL

CC/C(C)=N/O
inactive: [1] | [2] | [3] | [4] | [5] | [6] | [7] | [8] | [9] | [10] | [11] | [12] | [13] | [14] | [15] | [16] | [17] | [18] | [19]

O=C(OCCOCCOC(=O)c1ccccc1)c1ccccc1
inactive and 7.5 nM (active): [12]
inactive: [1] | [2] | [3] | [4] | [5] | [6] | [7] | [8] | [9] | [10] | [11] | [13] | [15] | [16] | [20] | [17] | [18]

O=c1c(O)c(-c2ccc(O)cc2)oc2cc(O)cc(O)c12
17.2 µM (active) and inactive: [2]
inactive: [1] | [3] | [4] | [5] | [6] | [7] | [8] | [9] | [10] | [11] | [12] | [13] | [15] | [17] | [18] | [19]

Cc1ncc(CO)c(CO)c1O
inactive: [1] | [2] | [3] | [4] | [5] | [6] | [7] | [8] | [9] | [10] | [11] | [12] | [14] | [15] | [16] | [20] | [18] | [19]

O=C(O)CC(C(=O)O)C(CC(=O)O)C(=O)O (configuration not stated)
inactive: [1] | [2] | [3] | [4] | [5] | [6] | [7] | [8] | [9] | [10] | [11] | [12] | [13] | [14] | [16] | [20] | [17] | [18] | [19]

CCC(Cc1c(I)cc(I)c(N)c1I)C(=O)O (configuration not stated)
inactive and 10.6 µM (active): [19]
inactive: [1] | [2] | [3] | [4] | [5] | [6] | [7] | [8] | [9] | [10] | [11] | [14] | [15] | [16] | [17] | [18]
inactive and 3.65 µM (active): [12]

Cc1ccc([N+](=O)[O-])c(C)c1
18.2 µM (active) and inactive: [9]
inactive: [3] | [4] | [5] | [6] | [7] | [8] | [10] | [11] | [12] | [13] | [15] | [16] | [20] | [17] | [18] | [19]
1.93 µM (active) and inactive: [2]
2.43 µM (active) and inactive: [1]

NCCNc1cccc2ccccc12
54.4 µM (active) and inactive: [1]
active: [12] 2.9 nM | [13] 389 nM and 1.2 nM and 19 nM
inactive: [2] | [3] | [4] | [5] | [6] | [7] | [8] | [9] | [10] | [11] | [15] | [16] | [20] | [18] | [19]

C=CC(=O)OCCCC
inactive: [1] | [2] | [3] | [4] | [5] | [6] | [7] | [8] | [9] | [10] | [11] | [12] | [14] | [16] | [20] | [17] | [18] | [19]

Nc1ncnc2nc[nH]c12
inactive: [1] | [2] | [3] | [4] | [5] | [6] | [7] | [8] | [9] | [10] | [11] | [12] | [14] | [15] | [16] | [18] | [19]

O=C(O)CN(CC(=O)O)CC(=O)O
inactive: [1] | [2] | [3] | [4] | [5] | [6] | [7] | [8] | [9] | [10] | [11] | [12] | [13] | [15] | [16] | [20] | [17] | [18] | [19]

CC(=O)OCC(=O)[C@@]12N=C(C)O[C@@H]1C[C@H]1[C@@H]3CCC4=CC(=O)C=C[C@]4(C)[C@H]3[C@@H](O)C[C@@]12C
inactive: [1] | [2] | [3] | [4] | [5] | [6] | [7] | [8] | [9] | [10] | [11] | [12] | [13] | [15] | [16] | [20] | [17] | [18]

Brc1ccc(Br)c(Br)c1
inactive: [1] | [2] | [3] | [4] | [5] | [6] | [7] | [8] | [9] | [10] | [11] | [12] | [13] | [14] | [20] | [17] | [18] | [19]

CN(C)CCOC(=O)COc1ccc(Cl)cc1
inactive: [1] | [2] | [3] | [4] | [5] | [6] | [7] | [8] | [9] | [10] | [11] | [12] | [13] | [14] | [15] | [20] | [17] | [18] | [19]

O=S1(=O)CCCO1
inactive: [1] | [2] | [3] | [4] | [5] | [6] | [7] | [8] | [9] | [10] | [11] | [12] | [13] | [14] | [15] | [20] | [17] | [19]

COC(=O)C(C)Oc1ccc(Oc2ncc(C(F)(F)F)cc2Cl)cc1 (configuration not stated)
inactive: [1] | [2] | [3] | [4] | [5] | [6] | [7] | [8] | [9] | [10] | [11] | [12] | [13] | [14] | [15] | [16] | [17] | [18] | [19]
